Reference: PubChem BioAssay (NCI)
This is part of a sample that, as a whole, favours compounds with a hit. Of some 79,000 tested, about 15% had one in any assay. Unmarked numbers belong to inactive results. Active and inactive are the calls of the source. Rule as the data show it: active = growth inhibition above about 70%; inactive = the rest.

Columns and labels:
[1] = NCI Yeast Anticancer Drug Screen. Data for the rad50 strain (AID 155);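 also: 0% = growth of vehicle-only cultures of the same strain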; conditions: S. cerevisiae rad50 strain growth inhibition; at 50.0 µM; hits give high values
Outline: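 Relative growth inhibition (compound vs vehicle) was measured in yeast with a defined repair-gene alteration.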

[2] = NCI Yeast Anticancer Drug Screen. Data for the mec2-1 strain (AID 157); conditions: S. cerevisiae mec2-1 strain, at 50.0 µM, hits give high values
Outline: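 Cells of the genetically defined mec2-1 yeast strain are incubated with test compound. Inhibition of growth is calculated against vehicle-treated controls.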

[3] = NCI Yeast Anticancer Drug Screen. Data for the sgs1 mgt1 strain (AID 161);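 also: 0% = growth of cultures given vehicle only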; conditions: S. cerevisiae sgs1 mgt1 strain, at 50.0 µM, hits give high values
Outline: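 Mutant yeast exposed to compound; growth scored against vehicle-only wells.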

[4] = NCI Yeast Anticancer Drug Screen. Data for the cln2 rad14 strain (AID 165);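 also: 0% = growth equal to vehicle treated cultures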; conditions: S. cerevisiae cln2 rad14 strain, at 50.0 µM, hits give high values
Outline: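 The screen exposed genetically defined yeast (cln2 rad14) to test compounds and scored growth inhibition relative to vehicle-treated controls.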

[5] = NCI Yeast Anticancer Drug Screen. Data for the bub3 strain (AID 167); conditions: S. cerevisiae bub3 mutant strain, at 50.0 µM, hits give high values
Outline: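 Screening used yeast with an engineered genetic alteration affecting cell cycle control. Compound-exposed cultures were compared with vehicle cultures, and reduced growth was taken as inhibition.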

[6] = NCI Yeast Anticancer Drug Screen. Data for the mlh1 rad18 strain (AID 175); conditions: S. cerevisiae mlh1 rad18 strain growth inhibition; at 50.0 µM; hits give high values
Outline: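 Compound-treated yeast growth, normalised to vehicle controls. Strain bears defined DNA repair mutations.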

SMILES | growth inhibition [1] [%] | growth inhibition [2] [%] | growth inhibition [3] | growth inhibition [4] [%] | growth inhibition [5] [%] | growth inhibition [6] [%]
c1csc(-c2sc(-c3ccsc3)cc2Cc2ccsc2)c1 | -23.1 | -20.1 | -32.9% | -14.4 | -26.6 | -23.3
CCOC(=O)C1SC(=Nc2ccc(Cl)cc2Cl)N=C1C (stereo not given) | -0.75 | -10.3 | 4.4% | -19.2 | -2.85 | -10.8
COC(=O)[C@@H]1CCC(/C(C#N)=C2/CC[C@@H](C(=O)OC)N2)=N1 | 8.45 | 12.6 | 1.2% | -5.1 | 13.2 | 11.1
O=S(=O)(Nc1nccs1)c1ccc(Cl)cc1 | 25.1 | 46 | 74.2% (active) | 20.4 | 33 | 68.2
C[N+](C)=c1ccc2nc3ccc(N)cc3sc-2c1 | -84.8 | -59.5 | -43.6% | -66.7 | -79.8 | -76.8
CCOC(=O)/C=C/C(=O)NNS(=O)(=O)CCC(N)C(=O)O (stereo not given) | -6.65 | 13.4 | 0.5% | 2.8 | 6.8 | 0.45
Cc1cccc(C(=O)N(C)C(c2ccco2)P(=O)(c2ccccc2)c2ccccc2)c1 (stereo not given) | 19.9 | -16.4 | 68.2% | 27.1 | 33.1 | 2.9
CC(=O)Nc1ccc(S(=O)(=O)[N-]C2C(=O)c3ccccc3C(=O)C2[n+]2ccccc2)cc1 (stereo not given) | 25.4 | 23.1 | 28% | -0.35 | 27.8 | -1.8
CC(CO)CCC(=O)C(C)C1CC2(C)CCC3C(CCC4CC(O)CCC43C)C2C12SCCS2 (stereo not given) | 0.6 | 19.5 | -7.8% | 17.1 | 36.6 | -0.25
CNc1c(C)cc(C#N)cc1C | 7.45 | 1.25 | -10.6% | 0.2 | -4.7 | -5.4
Cc1nn(-c2ccc([N+](=O)[O-])cc2)c2c1C(C)(C)C(C#N)=C(N)O2 | -9.9 | -6.7 | -3.5% | -3.55 | 0.65 | 6.95
CCN(CC)N1C(=O)[N+](CC)(CC)N=C1[O-] | -8.55 | 4.15 | -11.6% | -30.8 | -5.35 | 2.05
Cc1ncc([N+](=O)[O-])n1CCNCCCCn1ccnc1[N+](=O)[O-] | -28.4 | -21.6 | -6.15% | -23.7 | -52.3 | -17.9
CC(C)N(CC(c1ccccc1)C(C)(O)c1ccccc1)C(C)C (stereo not given) | -10.1 | 15.7 | -7.55% | 4.2 | 26.7 | -21.1
CCOC(=O)NC(=O)c1cn(CCCOC(=O)CCCCCCCCCCC(=O)OCCCn2cc(C(=O)NC(=O)OCC)c(=O)[nH]c2=O)c(=O)[nH]c1=O | -28.5 | -24.2 | -12.4% | 18.6 | -0.95 | -18.9
Cc1[nH]c(C)c2ccc(=O)ccc12 | -51.4 | -8.35 | -16.6% | -58.2 | -2 | -7.65
O=C(Cl)c1ccc2c(c1)C(=O)NC2=O | -6.55 | -12.1 | -19.4% | 8.95 | -5.95 | -16.4
CC(SC(=S)N1CCOCC1)c1cc2oc(=O)n(C)c2cc1Cl (stereo not given) | 2.4 | 7.95 | 8.35% | -5.15 | 24.8 | 20.5
CCCC(=O)OCc1ccc(Cl)cc1 | 24.6 | 12.8 | 6.9% | 5.15 | 6.55 | 3.35
CCCCCCCCn1c(C)nc2c(cnn2C)c1=O | -9.6 | -19.2 | -6.15% | 20.9 | 36.1 | 4.8

SMILES | growth inhibition [1] [%] | growth inhibition [2] [%] | growth inhibition [3] | growth inhibition [4] [%] | growth inhibition [5] [%] | growth inhibition [6] [%]
O=C(Cn1ccnc1[N+](=O)[O-])c1ccc(F)cc1 | 62.8 | -13.9 | 33.9% | 4.6 | -9.9 | 13.3
C=C(C)COC(=O)Nc1cccc(Cl)c1 | 58.9 | -4.15 | 4.7% | 13.4 | 10.2 | 24.9
O=C(O)CC(Nc1ncccn1)C(=O)O (stereo not given) | 3.05 | 6 | 10.7% | 24.1 | -6.1 | 5.4
O=CN/C=C/c1ccccc1O | -5 | 1.8 | 4.1% | 6.95 | 12.1 | -4.6
CC(=O)OCN(C)N=Nc1ccc([N+](=O)[O-])cc1 | 28 | 10.5 | 25.8% | 6.15 | 10.6 | 22.6
CC(=O)OC1CCC2(C)C(=CCC3C2CCC2(C)/C(=N\NS(=O)(=O)c4ccc(C)cc4)CCC32)C1 (stereo not given) | 63.7 | 28.6 | 43.3% | -2.05 | 40.3 | 49.5
O=[N+]([O-])c1ccc(-c2ccncc2)cc1 | -32 | -31.9 | -19.4% | 20.6 | -18.1 | -9.05
CN(C)c1ccc([N+](=O)[O-])c2c1CCC2 | 9.7 | -4.55 | 7.25% | 5.6 | 6.85 | 6.55
N#CCCOC(=O)Nc1ccccc1 | 21.9 | 2.4 | -6.7% | -40.6 | -8.3 | 0.6
CCOC(=O)n1cccc(C)c1=N | -10.1 | 13.7 | 18.9% | -17.2 | -8.85 | 27.1
O=C1c2ccccc2-c2ccc(-c3ccc4c5c(cccc35)C(=O)c3ccccc3-4)c3cccc1c23 | -21.9 | -27.6 | -7.9% | -0.85 | -31.3 | -34.2
CCOC(=O)C1=C(C)N(NC(N)=O)C2(N)N(NC(N)=O)C(C)=C(C(=O)OCC)C12C#N (stereo not given) | -6.95 | 21.9 | 17.6% | 4.3 | 10.6 | -12.1
CC1(C)CC([N+](C)(C)CCCCCC[N+](C)(C)C2CC(C)(C)N(O)C(C)(C)C2)CC(C)(C)N1O | 3.6 | 0.45 | 14.9% | -4.3 | -3 | 12.5
O=[N+]([O-])c1ccc(SCN(CSc2ccc([N+](=O)[O-])cc2)Cc2ccccc2)cc1 | -6.35 | -6.85 | -1.2% | -17.4 | 4.65 | -7
N#Cc1sc2c(c1OC(=O)c1ccccc1)c(=O)n(-c1ccccc1)c(=S)n2-c1ccccc1 | -2.65 | 10.8 | 3.45% | -12.4 | -5.95 | 18
CC(C)OC(=O)/C=C/C(=O)OC(C)C (tested in a mixture with another compound) | -13.1 | -6.9 | -13.6% | -20.4 | -13.8 | -23.1
O=[N+]([O-])c1ccc(CCCc2ccc([N+](=O)[O-])cc2)cc1 | 39.6 | 7.35 | 58.9% | -41.2 | 11.6 | 15.1
O=C1/C(=C/c2ccc(Cl)cc2)COc2ccc(Br)cc21 | 26.1 | 4.85 | -5.1% | 6.7 | 1.8 | -2.45
COc1ccc2oc(=O)c(-c3csc(-c4ccccc4)n3)cc2c1 | 13.6 | 5.85 | -5.5% | 1.25 | -24.4 | -45.2
O=C1CN(c2cccc(Cl)c2)C(=O)CN1NCNN1CC(=O)N(c2cccc(Cl)c2)CC1=O | -12.8 | -0.1 | 3.9% | 6.65 | -6.8 | 2.75
